Reference: PubChem BioAssay AID686979 (National Center for Advancing Translational Sciences (NCATS), 2013)
Out of some 420,000 compounds screened, about 50,000 (12%) were called active. Not shown: some 26% with an inconclusive outcome. Many of the other results were omitted from the sample, so actives are more common in it than they were. Values without a mark were called inactive. Calls follow the shape of the dose curve; as a rule, active = well fitted inhibition curve with a large enough effect; inconclusive = small, poorly fitted or top-dose-only effect; inactive = flat fitted curve, though single readings scatter.

Assay: qHTS for Inhibitors of human tyrosyl-DNA phosphodiesterase 1 (TDP1): qHTS in cells in presence of CPT; also: nearly all actives have a fitted effect of over 55% in size
Conditions: chicken DT40 Tdp1-/-;hTDP1 cells + 20 nM CPT, ATP luminescence, 48 h; series mostly up to 46.2 µM; activity change, negative = growth inhibition: at the top concentration
Procedure, shortened: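 Cell growth measured by CellTiter-Glo luminescence after a minimum 48 h, 37 C compound exposure with 20 nM CPT in Tdp1-knockout DT40 cells stably expressing hTDP1, seeded 400/well; qHTS titration format.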
% is scaled to controls: 0 for no effect and ±100 for the full control effect; potency is read from the fitted curve at half-maximal effect.

SMILES	activity change, negative = growth inhibition	Potency
COc1ccccc1C(=O)NNC(=O)CCN1C(=O)/C(=C\c2ccccc2)SC1=S	1.22%	–
O=C(OCC(=O)N1CCc2ccccc21)C1CCCN1S(=O)(=O)c1ccc(Cl)cc1 (centres undefined)	–	inactive
COc1cc(C(=O)Nn2c(O)c(C3=c4ccccc4=NC3=O)sc2=S)ccc1O	0.512%	–
Cc1ccc(NC(=O)CSc2nc3c(c(=O)[nH]2)CN(Cc2ccc4c(c2)OCO4)CC3)cc1C	-21.7%	–
O=C(NCc1ccccc1)[C@H]1C[C@@H]1[C@H](NP(=O)(c1ccccc1)c1ccccc1)c1ccccc1	–	18.4 µM (active)
Cc1ccc2nsnc2c1NC(=O)c1ccccc1[N+](=O)[O-]	-0.576%	–
CCCC1(C(=O)OC)NC(c2ccco2)C2C(=O)N(C)C(=O)C21 (centres undefined)	7.77%	–
COc1cc(/C=N/NC(=O)Cc2ccccc2)cc(OC)c1OC	2.59%	–
O=C(c1cccc(-n2cccc2)c1)N1CCN(S(=O)(=O)c2ccc(F)cc2)CC1	-14.8%	–
Cc1nc(N2CCN(c3ccccn3)CC2)c2c(C)c(C(=O)Nc3ccc(F)c(Cl)c3)sc2n1	–	16.4 µM (active)
Cn1cnc(S(=O)(=O)Nc2ccc3c(c2)OCCO3)c1	-11.7%	–
CCCCC1S/C(=N/N=C/c2cccs2)NC1=O (centres undefined)	-15.9%	–
Cc1cccc(N=Nc2c(C)[nH]n(-c3ccccc3)c2=O)c1	–	inactive
Cc1nc(Nc2ccccc2F)c2nnn(Cc3ccccc3Cl)c2n1	-15.9%	–
COc1ccc(S(=O)(=O)N(CC(=O)NCc2ccco2)c2ccc(F)cc2)cc1	-11%	–
O=C(Nc1cc2c3c(c1)CC(=O)N3CCC2)c1ccccc1F	12%	–
Cc1ccc2[nH]cc(CCNC(=O)C3CCCCC3)c2c1	-21.5%	–
Cc1nc(S(=O)(=O)c2ccc(Br)cc2)nc2c1CCC2	21.9%	–
Cc1cc(O)ccc1-c1cnc2ccccc2n1	-26.9%	–
COc1ccc(C)cc1S(=O)(=O)Nc1cccc(Cl)c1Cl	-10.9%	–
COc1ccc(N2CCN(c3nc(-c4ccccc4F)nc4ccccc34)CC2)cc1	–	20.6 µM (active)
CCOc1ccc(C(CC(=O)O)NC(=O)COc2ccccc2)cc1 (centres undefined)	-2.55%	–
O=C1c2cccc3cccc(c23)C(=O)N1c1cccc(O)c1	-18.4%	–
NCCCCC(C(=O)O)N(C(=O)OCc1ccccc1)C(=O)OCc1ccccc1 (centres undefined)	-4.29%	–
Cc1cccc(C2c3c(n(C)c(=O)n(C)c3=O)N=C3c4ccccc4C(=O)C32)c1 (centres undefined)	–	8.2 µM (active)

SMILES	activity change, negative = growth inhibition	Potency
COc1ccc(CCn2cc3c(c2-c2ccc(Br)cc2)c(=O)n(C)c(=O)n3C)cc1OC	–	23.1 µM (active)
CCc1ccc(OCC(O)CN2CCN(CCO)CC2)cc1 (centres undefined)	4.93%	–
COc1ccccc1CNC(=O)CN1CCC(n2cnc3cc(F)ccc32)CC1	-7.82%	–
COC(CNC(=O)Cn1ncc2ccsc2c1=O)OC	-2.79%	–
O=C(NCC1CCCO1)c1ccc2ccccc2n1 (centres undefined)	-6.77%	–
Cc1nn(C)c(C)c1C(C)NC(=O)c1ccc(OC2CCN(Cc3ccccn3)CC2)cc1 (centres undefined)	-16.9%	–
CC1CCN(C(=S)c2cccc(O)c2)CC1	-12%	–
Cc1ccc([C@@H]2CC(=O)[C@@H]3CN(S(=O)(=O)c4ccc(C)cc4)[C@H](c4ccccc4F)C[C@@H]3N2S(=O)(=O)c2ccc(Cl)cc2)cc1	-12.2%	–
CCCCc1nnc(NC(=O)CSc2nc(C)cc(=O)[nH]2)s1	-8%	–
CCCC(=O)N1CCC1(C)C(=O)Nc1ccc(-n2cncn2)cc1 (centres undefined)	-0.867%	–
Cn1c(CCC(=O)Nc2ccccc2F)nnc1SCC(=O)Nc1ccccc1Cl	0.558%	–
CC(C)(C)c1cc(C(=O)N/N=C/c2ccc([N+](=O)[O-])s2)n[nH]1	–	9.2 µM (active)
Cc1ccc(N(CC(=O)NC2CCCCC2)C(=O)CCCC(=O)Nc2ccccn2)c(C)c1	-6.89%	–
O=C(Nc1nc(-c2cccnc2)cs1)c1ccccc1F	16.5%	–
COc1ccc(-c2ocnc2C(=O)Nc2ccc3c(c2)CCC3)cc1	-19.1%	–
CCOc1cc(C=NNC(=O)CCCC(=O)NN=Cc2ccc(O)c(OCC)c2)ccc1O	12.7%	–
Cc1ccc(NC(=O)c2cnc(SCC(=O)NCC3CCCO3)n(C)c2=O)cc1 (centres undefined)	–	11.6 µM (active)
O=C(NCc1ccco1)C(c1ccncc1)N(C(=O)Cn1nnc2ccccc21)c1ccccc1 (centres undefined)	3.69%	–
CCCCN1C(=O)C(CC(=O)NCc2cccs2)CC(C(=O)N2CCCCCC2)=C1C (centres undefined)	-24.1%	–
N#C/C(=C\c1ccccc1C(F)(F)F)C(=O)Nc1ccccc1F	9.19%	–
Cc1ccc(/C=N/NC(=O)C2=NNC(c3ccccc3)(c3ccccc3)C2)c(O)c1	–	4.61 µM (active)
COc1ccccc1CNC(=O)C(Cc1ccccc1)NS(=O)(=O)c1ccc2c(c1)oc(=O)n2C (centres undefined)	–	20.6 µM (active)
Cc1ccc2sc(NNC(=O)c3ccc4c(c3)OCCO4)nc2c1C	-14.2%	–
Cc1cc2c(=O)n(CC(=O)NCC(=O)Nc3ccc(C(C)C)cc3)cnc2s1	1.73%	–
